# Source: PubChem (Johns Hopkins Ion Channel Center)
# Sampled rows, rich in hits. Any-hit rate of the full collection: about 1.6%.
# KCNQ2 block: inhibitors of rat KCNQ2 potassium channel. B-score at 10 µM. actives 1.1% (n = 310,000). O88943. CHO-K1 KCNQ2, FluxOR thallium flux, 20 min; active compounds read low. AID 2156;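 active = fluorescence ratio B-score at most minus 3 library SDs, with starting brightness B-score within 2 library SDs, cut at about -5.5 in these data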
# KCNQ2 enhance: enhances the rat KCNQ2 potassium channel | O88943 | CHO-K1 KCNQ2, FluxOR thallium flux fluorescence; active compounds read high | B-score at 10 µM | actives 0.54% (n = 310,000) | AID 2239;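 active = fluorescence ratio B-score at least 3 SD of library B-scores, with initial fluorescence B-score within 3 of them, cut at about 5.3 in these data; same plate scores as AID 2156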;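 also: B-score of peak minus minimum over baseline fluorescence ratio after K+ and Tl+ stimulus; positive B-score means potentiation of KCNQ2 with more thallium influx and brighter signal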
# KCNQ2 inh conf: confirmation of rat KCNQ2 potassium channel inhibitors; AID 493025; shares compounds with KCNQ2 block; actives 57% (n = 1,000); activity change, negative = inhibition, % at 10 µM; KCNQ2-expressing cells, thallium flux, inhibition; active compounds read low;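 also: 0% = vehicle wells and values are ratio percent relative to vehicle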
# KCNQ1 spec: selectivity of KCNQ2 inhibitors against human KCNQ1; shares compounds with KCNQ2 block; KCNQ1-expressing cells, FluxOR thallium flux fluorescence; active compounds read low; activity change, negative = inhibition, % at 10 µM; actives 15% (n = 1,000); AID 493026;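 active = activity change at least 3 SD of negative controls below their mean in both duplicate wells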;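 also: CHO cells stably transfected with KCNQ1 and depolarized by potassium stimulus; peak minus minimum fluorescence over baseline after thallium addition; 0% = vehicle negative control and -100% = blank without thallium stimulus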
# CHO parental ctr: activity in parental CHO cells lacking KCNQ2; AID 493029; actives 14% (n = 1,000); activity change, % at 10 µM; shares compounds with KCNQ2 block; thallium flux counter-screen; active compounds read low;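 also: 0% = vehicle negative controls with stimulus buffer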
# KCNQ2 patch conf: blocks rat KCNQ2 current in automated patch clamp. AID 588531. shares compounds with KCNQ2 block. calls only at 10 µM. actives 49% (n = 550). KCNQ2-expressing cells
# Kir21 conf inh: confirmation of mouse Kir2.1 potassium channel inhibitors | Kir2.1-expressing cells, FluxOR thallium flux fluorescence; active compounds read low | actives 41% (n = 2,300) | shares compounds with KCNQ2 enhance | AID 2032 | Tl flux remaining, % of negative control (active compounds read low), % at 10 µM;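 active = Primary-screen hit whose thallium flux fell at least 3 control SD below untreated wells in both duplicates, with normal baseline fluorescence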;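 also: 0% = blank wells without stimulus and 100% = stimulated no-compound controls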
# Target sequence (P35561 whole entry, looked up): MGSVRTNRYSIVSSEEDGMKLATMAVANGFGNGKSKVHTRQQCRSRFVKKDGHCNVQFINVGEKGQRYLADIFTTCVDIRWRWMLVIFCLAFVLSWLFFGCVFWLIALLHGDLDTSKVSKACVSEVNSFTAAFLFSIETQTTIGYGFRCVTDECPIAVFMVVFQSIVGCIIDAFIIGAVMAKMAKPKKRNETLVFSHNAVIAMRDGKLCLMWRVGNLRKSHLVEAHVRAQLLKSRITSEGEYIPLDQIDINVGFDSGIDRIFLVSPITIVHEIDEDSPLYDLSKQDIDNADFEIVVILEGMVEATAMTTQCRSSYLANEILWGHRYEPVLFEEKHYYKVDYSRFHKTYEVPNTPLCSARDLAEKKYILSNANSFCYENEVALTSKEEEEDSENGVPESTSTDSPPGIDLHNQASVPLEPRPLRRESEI
# HEK293 ctr: alters thallium flux in parental HEK293 cells, Kir2.1 counter-screen. shares compounds with KCNQ2 enhance. FluxOR thallium flux fluorescence; 0% = unstimulated blank wells. FluxOR signal as % of negative control (100 = no effect), % at 10 µM. actives 19% (n = 2,300). AID 2105;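 active = dye signal at least 3 control SD above or below untreated wells in both duplicates, raw fluorescence within 3, either direction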;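 also: percent is based on the flux ratio of peak minus minimum fluorescence over baseline F0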
# * marks the source's active call; other numbers are inactive results; i = inactive; nt = not tested or not shown; + = active, no number. Unless noted, no rule for the calls is given here.
SMILES,KCNQ2 block,KCNQ2 enhance,others
COc1cccc(NP(=O)(Oc2ccccc2)Oc2ccccc2)c1,i,nt,
O=C(COc1ccc(Br)cc1)N1CCN(C2CCCC2)CC1,i,nt,
COc1cccc(C(=O)C2CCCN(Cc3cccc4c3OCO4)C2)c1 (configuration not stated),i,nt,
Cc1ccc(-n2c(C)nc3cc(Cl)ccc3c2=O)nc1,i,nt,
CON(C)C(=O)Nc1ccc(Cl)cc1,i,nt,
CCOC(=O)c1c(C)n(Cc2ccccc2)c2ccc(OCC(O)CNC(C)(C)C)cc12 (configuration not stated),i,0.22,
CC[n+]1c(/C=C/C=C/c2ccc(N(C)C)cc2)sc2ccccc21,-7.89*,-7.89,
CCc1ccc(CNCCc2c[nH]c3ccccc23)cc1,i,nt,Kir21 conf inh=18.5%*;HEK293 ctr=i
COc1cc(N2C(=O)CC(=O)NC2=O)cc(OC)c1OC,i,0.67,
CCOc1cccc(CNCCc2c(C)[nH]c3ccc(OC(F)(F)F)cc23)c1O,i,nt,Kir21 conf inh=22.5%*;HEK293 ctr=i
Clc1ccc(NC2=NCCCS2)cc1Cl,i,1.25,
CCCCCCCSc1cc(OC)c(CCN(C)C)cc1OC,-7.74*,-7.74,KCNQ2 inh conf=-34.0%*;KCNQ1 spec=-37.5%*;CHO parental ctr=-27.5%*;KCNQ2 patch conf=i;Kir21 conf inh=19.0%*;HEK293 ctr=i
COc1ccc(CNCCc2c(C)[nH]c3ccc(OC(F)(F)F)cc23)c(OC)c1,i,nt,Kir21 conf inh=i;HEK293 ctr=i
Oc1ccccc1-[n+]1c(-c2ccccc2)cc(-c2ccccc2)cc1-c1ccccc1,-7.58*,-7.58,KCNQ2 inh conf=-16.5%*;KCNQ1 spec=i;CHO parental ctr=i;KCNQ2 patch conf=i;Kir21 conf inh=44.5%*;HEK293 ctr=i
CCCC(C)C1(CC)C(=O)NC(=O)N=C1N (configuration not stated),i,0.16,
CN(CCc1ccccc1)Cc1ccccc1[N+](=O)[O-],i,nt,
CN(C)c1ccc(/C=C/C=C/c2sc3ccccc3[n+]2C)cc1,i,0.07,
O=[N+]([O-])c1ccc(N2CCCC(C(F)(F)F)C2)c2ccncc12 (configuration not stated),i,nt,
CCCc1cc(=O)oc2cc(OCC(=O)N3CCC(C(=O)O)(c4ccccc4)CC3)ccc12,i,0.88,
Cc1ccc2[nH]c(C)c(CCNCc3ccco3)c2c1,i,0.72,
Oc1ccc(-[n+]2c(-c3ccccc3)cc(-c3ccccc3)cc2-c2ccccc2)cc1,-6.93*,-6.93,KCNQ2 inh conf=-27.0%*;KCNQ1 spec=i;CHO parental ctr=i;Kir21 conf inh=44.5%*;HEK293 ctr=73.5%*
CCc1ccc(CNCCc2ccc(F)cc2)cc1,i,nt,
O=P(NCc1ccccc1)(Oc1ccccc1)Oc1ccccc1,-6.87*,-6.87,KCNQ2 inh conf=i;KCNQ1 spec=i;CHO parental ctr=i
CCOc1ccc(NC(=O)N2C[C@H]3C[C@@H](C2)c2cccc(=O)n2C3)cc1,i,nt,
CCc1cc2c(s1)NC(=O)CN=C2c1cccs1,i,0.63,
SMILES,KCNQ2 block,KCNQ2 enhance,others
CCOC(=O)c1c(/N=C/C2C(=O)NC(=O)NC2=O)sc2c1CCC2,i,0.38,
CCCCCSc1cc(OC)c(CCNC)cc1OC,i,1.41,Kir21 conf inh=43.0%*;HEK293 ctr=i
CCCCCSc1cc(O)c(C(CNC)C(C)C)cc1OC (configuration not stated),i,0.41,
NS(=O)(=O)c1cccc(N2CCNCC2)c1,i,0.73,
FC(F)(F)c1ccc2c(c1)N(CCCN1CCN(CCCl)CC1)c1ccccc1S2,-7.04*,-7.04,KCNQ2 inh conf=-32.5%*;KCNQ1 spec=i;CHO parental ctr=i;KCNQ2 patch conf=i
COc1ccc(-[n+]2c(-c3ccccc3)cc(-c3ccc(C)cc3)cc2-c2ccccc2)cc1,-10.1*,-10.1,KCNQ2 inh conf=-26.0%*;KCNQ1 spec=i;CHO parental ctr=i;KCNQ2 patch conf=+;Kir21 conf inh=14.0%*;HEK293 ctr=i
NC(N)=N/N=C/c1cn(-c2ccccc2)nc1-c1cccs1,-11.3*,-11.3,KCNQ2 inh conf=i;KCNQ1 spec=i;CHO parental ctr=i
C=C(C)CSc1nnc([C@@H](N)Cc2ccccc2)o1,i,0.14,
Clc1cccc(CNCCc2ccc3c(c2)OCO3)c1,i,nt,
COc1cc(C)c(-c2nc(CN3C[C@@H]4C[C@@H](C3)c3cccc(=O)n3C4)c(C)o2)cc1C,-5.77*,-5.77,
Cc1ccc(-n2nc(C)c3c2NC(=O)CSC3c2ccc3c(c2)OCO3)cc1 (configuration not stated),-5.63*,-5.63,
C[N+]1(CC(COCc2ccccc2)OC(=O)Cc2ccccc2)CCOCC1 (configuration not stated),i,0.01,
Clc1ccc(CNCCc2ccc3c(c2)OCO3)cc1,i,nt,Kir21 conf inh=27.5%*;HEK293 ctr=i
CCN1CCN(c2cc(N3CCCC3)c(F)cc2[N+](=O)[O-])CC1,i,nt,
Nc1ccc(CCN2CCN(c3cccc(C(F)(F)F)c3)CC2)cc1,i,0.04,
Cc1ccccc1N1CCN(Cc2ccc3c(c2)OCO3)CC1,i,nt,
Cc1ccc(-c2cc(-c3ccccc3)cc(-c3ccccc3)[n+]2-c2ccc(C(=O)O)cc2)cc1,i,nt,
CCC1(CC)C(=N)N(C)C(=O)NC1=O,i,0.24,
CCCC(C)(COC(N)=O)COC(=O)NC(C)C (configuration not stated),i,1.15,
COC(=O)C1=C(c2cc3ccccc3o2)C[C@@H]2CC[C@H]1N2C(=O)NCc1cccc2ccccc12,i,nt,
CC(C)OC1CCCC(O)C1CC(=O)O (configuration not stated),i,0.55,
CC(C)n1c(=O)c(C=Nc2ccc(S(N)(=O)=O)cc2)c(O)n(Cc2ccco2)c1=O,i,1.03,
CCCCn1c(C)c(C(=O)O)c2cc(OC)c3ccccc3c21,i,nt,
COc1cc(NC(=O)CN2C3CCC2CC(O)(c2cccnc2)C3)cc(OC)c1 (configuration not stated),i,0.03,
CN(C)CCN=Cc1c(O)n(-c2cccc3ccccc23)c(=O)[nH]c1=O,i,0.01,
CC1CCC(C(C)C)C(OC(=O)Cn2c(COc3ccccc3)[n+](C)c3ccccc32)C1 (configuration not stated),-9.99*,-9.99,KCNQ2 inh conf=-55.0%*;KCNQ1 spec=-52.5%*;CHO parental ctr=-50.5%*;KCNQ2 patch conf=i;Kir21 conf inh=18.0%*;HEK293 ctr=i
N#Cc1ccccc1Cn1cc(C(=O)c2cccs2)c2ccccc21,i,nt,
